In the library only some 28% were active in any assay of this set; here they are far more common.
CYP2C19 inhib: blocks human cytochrome P450 2C19. P33261. CYP2C19 Supersomes, luciferin-H EGE luminescence, 30 min. inhibition, % at 5 µM. hit rate 21% among 96,000;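 active = CYP2C19 inhibition above a set limit at 5 µM in the primary screen, cut at about 50% in these data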;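 also: plate controls were negative control wells for no effect and 2.5 mM tranylcypromine positive control for full effect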
CYP2C9 activ: CYP2C9 (human) activation | P11712 | recombinant CYP2C9, luciferin-H conversion, luminescence; hits give high values; factor 1 = untreated enzyme, 0 = blocked | activation factor at 5 µM | hit rate 1.4% among 96,000;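 active = activation factor of 2 or more for CYP2C9 at a 5 µM dose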;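 also: 0 = sulfaphenazole-blocked wells and 1 = vehicle-only wells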
PLK1 inh: PLK1 (human) kinase inhibition. recombinant PLK1 kinase, TR-FRET peptide phosphorylation. P53350. hit rate 0.53% among 97,000. AID 619. inhibition, % at 10 µM;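 active = inhibition of 50% or more in the single-concentration screen; inactive = inhibition below 50%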;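 also: 0% = DMSO max control and 100% = H-89 dihydrochloride min control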
PLK1 PBD inh: blocks phosphopeptide binding to human Plk1 polo box domain; Plk1 PBD phosphopeptide binding, fluorescence polarization; inhibition, %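 (tested at about 20 µM)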; hit rate 0.13% among 97,000; AID 693; P53350; in the data active = inhibition above about 34%, passing the limit was not always enough
CYP2C9 inh: blocks human cytochrome P450 2C9 | CYP2C9 Supersomes, luciferin-H conversion, luminescence | inhibition, % at 5 µM | hit rate 20% among 96,000;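 active = blocking of liver enzyme CYP2C9 beyond about 50% at 5 µM, limit read from the data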
CYP2C19 activ: activators of human cytochrome P450 2C19 | P33261 | recombinant CYP2C19, luciferin-H EGE luminescence; hits give high values; 0 = fully inhibited enzyme, 1 = untreated enzyme | activation factor at 5 µM | 96,000 tested, under 10 active | AID 1025;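 active = activation factor of at least 2 at 5 µM in the primary screen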;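 also: 0 = wells with 2.5 mM tranylcypromine and 1 = vehicle-only wells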
* marks the source's active call; other numbers are inactive results; . = not tested or not shown.

SMILES | CYP2C19 inhib | CYP2C9 activ | PLK1 inh | PLK1 PBD inh | CYP2C9 inh | CYP2C19 activ
CCOC(=O)COc1ccc2c(c1)C(=O)CC1(CCCCC1)O2 | 14 | 1 | -13 | -3 | 3 | 0.9
COC(=O)c1c(-c2ccc(F)cc2)csc1NC(=O)c1ccco1 | 17 | 0.4 | -4 | -8 | 64* | 0.8
O=C(OCn1ncc(Cl)c(Cl)c1=O)c1ccc(F)cc1 | 30 | 1.2 | 4 | 9 | -17 | 0.7
COc1ccc2[nH]c(=O)c(NC(N)=S)nc2c1 | 34 | 0.8 | -2 | 0 | 17 | 0.7
O=C(CSc1nnnn1C1CCCC1)Nc1ccc(F)cc1 | 31 | 0.9 | 1 | -3 | 10 | 0.7
Cc1nn(-c2cccc(Cl)c2)c2c1C(c1ccncc1)C(C#N)=C(N)O2 (centres undefined) | 50* | 0.4 | -4 | 3 | 62* | 0.5
CC(Sc1nc2ccc(Br)cc2[nH]1)C(=O)O (centres undefined) | 6 | 0.9 | -2 | 12 | 6 | 0.9
Cc1nn(CC(=O)NCc2cccnc2)c(=O)c2ccccc12 | 17 | 1 | -7 | 11 | -4 | 0.8
Cc1nn(C(=O)c2cccc([N+](=O)[O-])c2)c(C)c1Sc1ccccc1 | 21 | 0.9 | -4 | 7 | 9 | 0.8
O=C(NCc1ccccc1)NC1(C(=O)N2CCOCC2)CCCCC1 | -2 | 0.9 | -13 | 0 | 5 | 1
CCn1c(CNc2ccc(C)cc2)nnc1SCC(=O)NCc1ccccc1 | 78* | 0.6 | -13 | -18 | 37 | 0.2
COc1ccccc1N1CCN(C(=O)c2c(C)cc(=O)oc2C)CC1 | 15 | 1.1 | 4 | 1 | -5 | 0.8
CCN1CCN(CC(=O)Nc2cccc(C)c2)C(=O)C1=O | . | . | -8 | 21 | . | .
O=C(CSc1nc2ccccc2n1CC(=O)NCc1ccccc1)NCc1ccco1 | 79* | 0.2 | -5 | -36 | 82* | 0.2
O=C(Nc1cccc(Cl)c1Cl)c1ccncc1 | 90* | 0.3 | 54* | -31 | 69* | 0.1
Cc1c(C(=O)N2CCc3ccccc32)oc2c1C(=O)CC(C)(C)C2 | 11 | 0.8 | -12 | -1 | 23 | 0.9
O=C(Nc1cc(C(F)(F)F)ccc1N1CCOCC1)c1cn2ccccc2n1 | 0 | 0.5 | -17 | 0 | 54* | 1
Cc1ccc(NC(=O)c2csnn2)c(C)c1 | . | . | -17 | -7 | . | .
COC(=O)c1nn(-c2ccc3c(c2)OCO3)cc1O | 42 | 0.9 | -3 | -6 | 7 | 0.6
CC(C)NS(=O)(=O)c1ccc(N2C(=O)c3ccccc3C2=O)cc1 | 10 | 0.9 | -4 | -17 | 13 | 0.9
O=C(CCCCn1c(=O)c2ccccc2n(CC(=O)NC2CCCC2)c1=O)NCc1ccco1 | 18 | 0.4 | -8 | -31 | 62* | 0.8
COc1cc(NC(=O)CCCC(=O)OCC(F)(F)C(F)F)nc(OC)n1 | 76* | 1.3 | 1 | -19 | -32 | 0.2
O=C(CSc1nncs1)NCc1ccc2c(c1)OCO2 | 59* | 0.9 | -4 | -29 | 14 | 0.4
COc1ccc(-c2noc(CSc3nnc(CCc4ccccc4)n3-c3ccccc3)n2)cc1OC | 99* | 0.2 | -4 | 8 | 80* | 0
COc1cc(Cn2c(C(=O)O)cc3sccc32)cc(OC)c1OC | 71* | 0.6 | 2 | 3 | 41 | 0.3
Cc1cc(C)c(S(=O)(=O)N2CCN(CCO)CC2)c(C)c1 | 43 | 2.3* | -11 | -8 | -129 | 0.6
CC1CCc2cc(F)ccc2N1C(=O)CN1C(=O)c2ccccc2C1=O (centres undefined) | 33 | 0.7 | -12 | 10 | 34 | 0.7
CCOC(=O)c1c(C)n(C)c2ccc(OC(C)C(=O)OC)cc12 (centres undefined) | 51* | 0.4 | -9 | 13 | 64* | 0.5
O=C(NCCCc1ccccc1)c1ccccc1O | 97* | 0.1 | -2 | 1 | 90* | 0
CC1=CCC2C(=O)N(C(C)c3ccccc3)C(=O)C2C1 (centres undefined) | 94* | 0.9 | 6 | 2 | 11 | 0.1
